Measurements from PubChem BioAssay AID504452 (The Scripps Research Institute Molecular Screening Center, 2011).
Activity calls are given as the source filed them. Cut-off read from the data, not from the text of the source: active = activation above about 85%; inactive = the rest.

Target: Peroxisome proliferator-activated receptor gamma (Homo sapiens) (UniProt P37231)
Experiment: PPARg partial agonist activation, primary screen, cell-based, luciferase reporter, luminescence (AID 504452);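 note: Cos-1 cells carrying PPARgamma and a response element luciferase reporter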
Conditions: at 5 µM, stronger effect = higher value; activation (% of full agonist control): measured here: relative to full agonist control

Peroxisome proliferator-activated receptor gamma (Homo sapiens), sequence (P37231 whole entry, looked up): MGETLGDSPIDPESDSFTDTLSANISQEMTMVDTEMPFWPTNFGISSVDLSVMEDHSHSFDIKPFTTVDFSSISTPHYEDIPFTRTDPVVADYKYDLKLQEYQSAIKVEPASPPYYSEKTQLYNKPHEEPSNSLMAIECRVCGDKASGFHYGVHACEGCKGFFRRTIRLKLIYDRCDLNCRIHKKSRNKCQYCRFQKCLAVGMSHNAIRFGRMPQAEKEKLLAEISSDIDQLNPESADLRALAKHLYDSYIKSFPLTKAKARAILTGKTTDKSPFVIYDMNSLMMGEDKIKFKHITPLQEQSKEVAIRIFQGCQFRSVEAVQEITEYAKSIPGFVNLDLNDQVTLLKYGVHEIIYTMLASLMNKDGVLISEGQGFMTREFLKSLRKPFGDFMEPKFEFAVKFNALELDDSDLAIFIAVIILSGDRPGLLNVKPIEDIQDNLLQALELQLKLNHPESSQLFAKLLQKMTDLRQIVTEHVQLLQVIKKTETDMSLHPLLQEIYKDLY

| SMILES | activation (% of full agonist control) | activation (% of partial agonist control) |
| --- | --- | --- |
| O=C(COc1cc(F)ccc1[N+](=O)[O-])N1N=C(c2cccs2)CC1c1ccco1 (centres undefined) | 35.6% | 78.9% (inactive) |
| O=C(CN(c1ccc(F)cc1)S(=O)(=O)c1ccccc1)NC1CC2CCC1C2 (centres undefined) | 24.2% | 53.5% (inactive) |
| COc1cc(CN2CCN(c3cccc(C)c3C)CC2)cc([N+](=O)[O-])c1O | 33.7% | 74.7% (inactive) |
| COc1ccc(-c2nn(-c3ccccc3)cc2/C=C2/SC(=S)N(CCC(=O)O)C2=O)c(C)c1 | 44.4% | 98.3% (active) |
| COc1cccc(NC(=O)c2ccc3c(c2)N(CC(=O)N2CCOCC2)C(=O)C(C)(C)O3)c1 | 32.5% | 71.9% (inactive) |
| CCn1cnc2c1c(=O)n(Cc1cccc([N+](=O)[O-])c1)c(=O)n2Cc1ccccc1 | 64.1% | 142% (active) |
| O=C(CCCCCNC(=O)N1CCn2c1nc1ccccc12)N[C@H](Cc1ccccc1)C(=O)O | 27.3% | 60.5% (inactive) |
| COC(=O)C1=CN(Cc2ccc(F)cc2)C=C(C(=O)OC)C1c1ccc(O)c(OC)c1 | 26.8% | 59.4% (inactive) |
| Cc1cc(N2C(=O)C(O)=C(C(=O)c3ccc(C)o3)C2c2cccc(Oc3ccccc3)c2)no1 (centres undefined) | 34.1% | 75.5% (inactive) |
| COC(=O)c1cc(C(=O)N2CCN(c3cccc(Cl)c3)CC2)cc([N+](=O)[O-])c1 | 27% | 59.7% (inactive) |
| COc1ccc(/C=C(\NC(=O)c2ccco2)C(=O)NC(Cc2ccccc2)C(=O)O)cc1 (centres undefined) | 31.3% | 69.3% (inactive) |
| CC(Oc1ccc(F)cc1)C(=O)Nc1cc(S(=O)(=O)N2CCOCC2)ccc1N1CCCCC1 (centres undefined) | 33.8% | 74.8% (inactive) |
